ATXN viability: reduces viability in counter-screen for ATXN expression inhibitors; actives 0.49% (n = 400,000); Potency, µM (highest dose often 56.7 µM), most hits filed as cytotoxic; AID 651635; S2 cells (HEK-293 line with an ATXN2-luciferase reporter) viability, CellTiter-Fluor protease fluorescence, 24 h; further: nearly all actives have a fitted effect of over 40% in size
ATXN2 expr inh: ATXN2 expression inhibition | HEK-293 ATXN2-luciferase reporter, luminescence, 24 h | Potency, µM (highest dose often 57 µM), hits mostly inhibitors | actives 0.72% (n = 360,000) | AID 1745845; further: nearly all actives have a fitted effect of over 55% in size
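ATXN2-luciferase reporter cells (luciferase flanked by upstream and downstream ATXN2 gene portions) were treated 24 h at 37 °C with compounds at up to 57 uM. SteadyGlo luminescence gave expression; GF-AFC fluorescence gave viability.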
IL1B secr inh: blocks inflammasome-driven IL-1 beta release. THP-1 LPS/ATP IL-1B secretion, AlphaLISA, 16 h; hits give low values. activity change, % at 57.5 µM. actives 4.7% (n = 360,000); in the data active means activity change below about -50%; inconclusive means mostly about -30% to -49%
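THP-1 cells pretreated 1 hr with compounds (up to 57.5 uM final), then stimulated with LPS (250 ng/mL final) plus ATP (1.25 mM final); secreted IL-1B measured by AlphaLISA after 16 hr, decreased signal indicating inhibition.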
Integrin act MD: activators of alpha7 integrin expression for muscular dystrophy. alpha7betagal myoblasts, beta-gal FDG fluorescence, 48 h. Potency, µM (titrated, usually from 38.3 µM), actives largely listed as activators. actives 0.064% (n = 350,000); further: nearly all actives have a fitted effect of over 60% in size
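Alpha7betagal+/- myoblasts (passage 13) were plated 16-24 hr, then exposed to compounds (1:260 dilution of DMSO stock) for 48 hours at 37C. After MPER lysis, β-galactosidase reporter activity was read as FDG fluorescence (ex 480/em 540) after 30 minutes.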
DRD3 antagonist: D3 dopamine receptor (human) antagonism. D3R cells, DiscoveRx beta-arrestin luminescence, antagonist mode; hits give low values. max response, negative = inhibition, %. actives 2.5% (n = 360,000). AID 652054; in the data active means max response below about -50%; inconclusive means no clear call, values can overlap the other calls
Target sequence (P35462 whole entry, looked up): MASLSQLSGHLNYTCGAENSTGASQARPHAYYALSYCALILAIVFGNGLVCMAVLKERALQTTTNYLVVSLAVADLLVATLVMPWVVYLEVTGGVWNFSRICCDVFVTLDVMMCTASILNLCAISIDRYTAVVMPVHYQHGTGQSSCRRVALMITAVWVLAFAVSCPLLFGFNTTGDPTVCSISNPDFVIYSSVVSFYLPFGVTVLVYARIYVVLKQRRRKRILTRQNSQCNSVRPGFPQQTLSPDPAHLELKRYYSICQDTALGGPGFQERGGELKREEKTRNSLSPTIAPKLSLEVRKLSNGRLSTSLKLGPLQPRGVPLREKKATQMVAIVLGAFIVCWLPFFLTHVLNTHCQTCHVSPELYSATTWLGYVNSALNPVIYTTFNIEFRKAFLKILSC
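Cells expressing the human receptor were seeded at 1500 cells/well, incubated overnight at 37 degrees C in 5% CO2, then exposed to library compounds with dopamine controls for 90 minutes at 37 degrees C before luminescent detection.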
DRD3 agonist: activates the human D3 dopamine receptor. max activation, %. actives 0.58% (n = 410,000). AID 652048. P35462. D3R DiscoveRx beta-arrestin cells, luminescence, 90 min; in the data active means max activation above about 30%
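Agonist mode: compounds and dopamine controls were applied to plated cells for 90 min at 37 degrees C after an overnight attachment at 1500 cells/well. Luminescent read-out followed 30 - 60 minutes at room temperature with DiscoveRx detection reagent.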
A number is an active result; - = inactive; ? = inconclusive; . = no result shown; [ ] = remark or other dose. Most compounds without a hit are left out; they make up all but 7% or so of the library. Unless noted, the call rests on the fitted dose curve; in most records, active means well fitted curve in the direction sought with a large enough effect; inconclusive means small, poorly fitted or top-dose-only effect, or another doubt; inactive means no such curve, though single readings can be large; an effect the other way counts as inactive or inconclusive.

SMILES	ATXN viability	ATXN2 expr inh	IL1B secr inh	Integrin act MD	DRD3 antagonist	DRD3 agonist
Cc1nn(-c2cccc(Cl)c2)c2nc(-c3ccncc3)cc(C(=O)N3CCOCC3)c12	-	-	-72	-	-	-
CNC(=S)NC1CC2CCCC(C1)N2Cc1ccc(C)cc1 (stereo not drawn)	-	.	-	-	-116	-
CCOc1cc(/C=C2\C(=O)N(CCC#N)N=C2C)ccc1OCC(N)=O	?	.	-	-	-	-
O=C1ON=C(c2ccccc2)/C1=C/c1ccc(O)c(O)c1	?	.	-	-	-	-
CN1CCN(Cc2c(C#N)c3ccccc3n2C)CC1	?	-	-	-	-	-
Cc1nn(-c2ccccc2)c2nc(=O)n(-c3ccccc3)cc12	-	-	-	-	-65.0	-
CC1Cc2[nH]c(=S)[nH]c(=O)c2C(c2ccc(F)cc2)O1 (stereo not drawn)	-	-	-	.	-	-
O=C(OCC(=O)c1ccc[nH]1)C1=COCCO1	-	-	-	-	-	-
CCCCCCCN(C(=O)CCl)c1cccc(C)c1	.	25µM	-105	-	-	-
COc1ccc(C2c3ccc(O)cc3Oc3ncn(Cc4ccco4)c(=N)c32)cc1 (stereo not drawn)	-	.	?	-	-	-
COc1ccc([C@H]2C[C@H](O)[C@@H](n3cc(C4CC4)nn3)CN2CC2CCCCC2)cc1	-	-	-	-	-	-
CC(C)Oc1ccc(C(=O)NC2(C(F)(F)F)NC(=O)N(CCCc3ccccc3)C2=O)cc1 (stereo not drawn)	?	-	-64	-	-	-
O=C(NCc1ccccc1)C(c1cccc2ccccc12)n1c(=O)c(-c2ccco2)nc2ccccc21 (stereo not drawn)	.	.	-	.	-	-
CC1CCN(CCOCCSc2ccc(Cl)cc2)CC1	?	.	-	-	-110	-
CC(C)N1CCC(N2CCN(Cc3ccc4nsnc4c3)CC2CCO)CC1 (stereo not drawn)	-	-	-	-	-	-
CCNC(=O)Nc1ccc2c(c1)c(=O)n(C)n2Cc1ccc(Cl)cc1	-	-	-	.	?	-
Cc1[nH]n(-c2ccccc2)c(=O)c1C(c1ccc(O)c([N+](=O)[O-])c1)c1c(C)[nH]n(-c2ccccc2)c1=O	-	-	-	-	-91	-
O=c1[nH]c2ccccc2cc1CN(Cc1cccnc1)S(=O)(=O)c1ccc(Cl)cc1	.	?	-61	-	-	-
Cc1ccc(C(=O)N2CCN=C2SCc2ccc([N+](=O)[O-])cc2)cc1C	-	-	-85	-	-	-
O=C(Nc1ccc(Br)cc1)Nc1ccccc1F	-	-	-66	-	-	-
COC(=O)C1=NN(C(=O)c2ccc(Cl)cc2)C(O)(c2ccccc2)C1 (stereo not drawn)	-	-	-	-	?	-
O=C(Cn1sc2ccccc2c1=O)Nc1ccc(F)cc1	.	?	-104	-	-78	-
CC(C)c1ccc(/C=C/C(=O)NC(=S)Nc2ccc(CN3CCOCC3)cc2)cc1	?	-[11.3 µM]	-65	-	-	-
O=C(c1ccc(Cl)c([N+](=O)[O-])c1)N(Cc1ccc(Cl)cc1)C1CCS(=O)(=O)C1 (stereo not drawn)	-	?	-88.1	-	?	-
Cc1oc(-c2cccc(Cl)c2)nc1CN1CCC(C(=O)N2CCN(c3ccccn3)CC2)CC1	-	-	-	-	-50.6	-
SMILES	ATXN viability	ATXN2 expr inh	IL1B secr inh	Integrin act MD	DRD3 antagonist	DRD3 agonist
Cc1cc(C)n(CCNc2nc3nonc3nc2N2CCCCC2)n1	-	-	-	-	-	-
COCCCNC(=O)CSc1nc2c(sc(=S)n2-c2cc(Cl)ccc2OC)c(=O)[nH]1	-	.	-	-	-	-
C[C@@H]1CN([C@H](C)CO)C(=O)c2cccc(NC(=O)NC3CCCCC3)c2O[C@@H]1CN(C)C(=O)Nc1ccc(C(F)(F)F)cc1	22µM	?	-67	-	?	-
Cc1cccc(N2CCN(C(=O)c3cn(C)c4ccc(S(=O)(=O)N(C)C)cc4c3=O)CC2C)c1 (stereo not drawn)	-	-	.	.	.	-
COc1cc(Cl)cc(/C=C/c2ccc3cccc(O)c3n2)c1OC	?	-	-	-	-94	-
O=C(NCc1ccccc1Cl)C1(S(=O)(=O)c2ccc(Cl)cc2)CC1	-	-	-	-	-	-
Nc1nc2cc(S(=O)(=O)NC3=NCCCCC3)ccc2s1	-	.	?	-	-	-
Cc1ccc(CN2CCC(c3cc(-c4cccs4)n[nH]3)CC2)cc1	-	-	-86	-	-78	-
CC(=O)c1csc(Nc2ccccc2Cl)n1	-	-	-	-	-	-
CN1CCN(/C(=N\O)c2nonc2N)CC1	-	-	-	-	-68.0	-
Cc1cc(/C=C(\C#N)C(=O)Nc2ccccc2)c(C)n1-c1cccnc1	-	-[11.3 µM]	-76.4	-	-	-
CCN(CC)S(=O)(=O)c1cc(C(=O)Nc2ccc(Cl)cn2)ccc1C	-	-	-54	-	-	-
O=c1oc2ccccc2c(N2CCCCC2)c1[N+](=O)[O-]	-	-	-50	-	-	-
Nc1nc(CCl)nc(Nc2ccccc2)n1	.	?	-95	-	-	-
CCOC(=O)Cc1csc(NC(=O)c2cnc3sc(C)cn3c2=O)n1	-	-	-	?	-	-
COc1cccc(NC(=O)CSc2nnc3cc(C)nc(N)n23)c1	-	-	-	-	-	-
Cc1ccc(NC(=O)c2oc3ccc(S(=O)(=O)N4CCOCC4)cc3c2C)c(C)c1	-	-	-	-	-	-
O=C(/C=N/NC(=O)c1ccccc1Br)c1ccccc1	-	-[11.3 µM]	-	-	-	-
NC(N)=Nc1nc(-c2ccccc2)c2cc(F)ccc2n1	5.6µM	?	-90	-	-	-
O=C(Cn1nc(-c2ccccc2)c2ccccc2c1=O)Nc1ccc(F)cc1	-	-	-	-	-	-
COc1cccc(C(=O)c2sc(NC(C)C)nc2N)c1	-	?	-107	-	-	-
N#C/C(C(=O)N1CCOCC1)=C1\Nc2ccccc2S1	-	-	-	-	-	-
CCOC(=O)[C@]12CCCC=C1N(Cc1ccc(Cl)cc1Cl)C(=O)[C@H](CC(=O)NCCCOC)C2	-	-	-	.	-	-
CCOC(=O)c1cnc2c(OC)cccc2c1N1CC(C)CC(C)C1 (stereo not drawn)	?	.	-	-	-	-
CCOC(=O)c1ccc(NC(=S)NCc2ccc(S(N)(=O)=O)cc2)cc1	-	-	-	-	-	-
Cc1cccc(Nc2nc(N)nc(N)c2N=O)c1	-	-	-57	-	-	-
Cc1c(C(=O)OC2CCCCCC2)[nH]c2c1C(=O)CC(c1ccc(Cl)cc1)C2 (stereo not drawn)	-	-	.	.	.	-
CC(=O)CCS(=O)(=O)c1ccc(Oc2ccc(S(=O)(=O)CCC(C)=O)cc2)cc1	-	-	-75	-	-	-
CC(C)(C)S(=O)N1Cc2cc(C(=O)NCCCN3CCOCC3)nc(-c3cccc(-c4cc5ccccc5o4)c3)c2[C@@H]1CCO (stereo partly drawn)	?	-	-	.	-	-
COC(=O)c1[nH]c2cccc(OC)c2c1NC(=O)CN1CCN(c2cccc(OC)c2)C(C)C1 (stereo not drawn)	-	-	-	?	?	-
